Records with an inconclusive call do not appear. Activity calls are given as the source filed them. Unless noted, calls come from the whole dose curve; as a rule, active = well fitted curve in the direction sought with a large enough effect; inconclusive = small, poorly fitted or top-dose-only effect, or another doubt; inactive = no such curve, though single readings can be large; an effect the other way counts as inactive or inconclusive.
What was measured:
[1] = S16 Schwann cell PMP22 intronic element firefly luciferase assay (AID 624032); note: series mostly up to about 58 µM; nearly all actives have a fitted effect of over 30% in size
How it was run: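 Rat S16 Schwann cells stably carrying a PMP22 intronic element-driven Fluc reporter were seeded overnight, then exposed to compounds for 24 h at 37 °C. Luminescence was normalized to PTC124 (positive control) and DMSO (0% activity).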

[2] = target: Luciferin 4-monooxygenase (Photinus pyralis) (UniProt P08659); assay: Biochemical firefly luciferase enzyme assay for NPC (AID 624030);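 note: purified P. pyralis luciferase at 10 nM with luciferin and ATP substrate; series mostly up to about 59 µM; nearly all actives have a fitted effect of over 70% in size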
Sequence of Luciferin 4-monooxygenase (Photinus pyralis) (P08659 whole entry, looked up): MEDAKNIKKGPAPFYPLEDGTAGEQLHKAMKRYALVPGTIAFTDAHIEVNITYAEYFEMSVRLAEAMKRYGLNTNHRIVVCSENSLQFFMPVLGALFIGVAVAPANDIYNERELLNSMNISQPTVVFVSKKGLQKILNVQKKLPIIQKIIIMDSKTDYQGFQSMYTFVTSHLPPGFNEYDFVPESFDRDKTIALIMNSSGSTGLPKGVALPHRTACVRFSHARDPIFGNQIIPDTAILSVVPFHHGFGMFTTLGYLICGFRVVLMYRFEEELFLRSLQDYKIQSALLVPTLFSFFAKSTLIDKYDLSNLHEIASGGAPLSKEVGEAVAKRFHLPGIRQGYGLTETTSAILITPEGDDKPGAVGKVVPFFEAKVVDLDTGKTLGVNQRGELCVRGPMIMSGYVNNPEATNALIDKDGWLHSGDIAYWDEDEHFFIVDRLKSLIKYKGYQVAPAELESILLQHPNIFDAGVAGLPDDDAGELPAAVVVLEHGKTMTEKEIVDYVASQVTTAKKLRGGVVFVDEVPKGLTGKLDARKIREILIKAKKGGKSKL
How it was run: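 Counter-screen for direct inhibition of the luciferase enzyme by approved-drug library compounds, run at 10 nM enzyme in 50 mM Tris acetate (final). Luminescence was read within 5 min of enzyme-buffer addition and normalized to PTC124 versus DMSO (0%).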

[3] = target: Glutaminase kidney isoform, mitochondrial (Homo sapiens) (UniProt O94925); assay: qHTS for Inhibitors of Glutaminase (GLS): LOPAC Validation (AID 624146);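 note: glutamate product detected by oxidase and peroxidase coupled Amplex red fluorescence gain; series mostly up to about 46 µM; nearly all actives have a fitted effect of over 60% in size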
Sequence of Glutaminase kidney isoform, mitochondrial (Homo sapiens) (O94925 whole entry, looked up, canonical isoform): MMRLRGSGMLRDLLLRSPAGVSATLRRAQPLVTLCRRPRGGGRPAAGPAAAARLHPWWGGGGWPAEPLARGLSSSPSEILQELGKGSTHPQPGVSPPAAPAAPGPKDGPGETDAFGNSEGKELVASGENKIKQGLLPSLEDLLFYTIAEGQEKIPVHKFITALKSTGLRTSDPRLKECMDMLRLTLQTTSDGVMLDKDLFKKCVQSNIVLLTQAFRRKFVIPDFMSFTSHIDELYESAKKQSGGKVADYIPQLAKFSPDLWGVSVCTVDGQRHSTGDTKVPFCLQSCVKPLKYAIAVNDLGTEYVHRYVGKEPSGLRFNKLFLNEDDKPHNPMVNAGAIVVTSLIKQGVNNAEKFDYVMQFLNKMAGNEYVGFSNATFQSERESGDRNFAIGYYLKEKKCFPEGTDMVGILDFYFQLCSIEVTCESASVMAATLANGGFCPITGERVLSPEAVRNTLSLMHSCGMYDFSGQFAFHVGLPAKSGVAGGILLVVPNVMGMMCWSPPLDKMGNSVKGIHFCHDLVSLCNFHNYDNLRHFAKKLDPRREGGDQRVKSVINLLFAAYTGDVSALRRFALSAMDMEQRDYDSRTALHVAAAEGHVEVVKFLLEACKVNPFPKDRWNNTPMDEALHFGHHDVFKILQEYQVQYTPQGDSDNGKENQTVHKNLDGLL
How it was run: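 hKGA; 45 mM KH2PO4 pH 8.2 + 0.02% Tween-20; cpd via pin tool; 1 mM Gln soln; GluOx/HRP/Amplex Red; RT 30 min; fluor. t0 & final.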

[4] = qHTS of Trypanosoma Brucei Inhibitors: LOPAC Validation (AID 624147)
How it was run: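 TbPYK + substrate in 50 mM TEA pH 7.2, 100 mM KCl, 10 mM MgCl2, 0.05% BSA, 0.01% Tween-20; cpd pinned; ADP 130 uM final; 45 min RT; Kinase-Glo Plus 10 min; luminescence endpoint.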

[5] = target: Glucagon-like peptide 1 receptor (Homo sapiens) (UniProt P43220); assay: qHTS of GLP-1 Receptor Agonists: LOPAC Validation (AID 624148);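 note: higher luminescence signal means agonism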
Sequence of Glucagon-like peptide 1 receptor (Homo sapiens) (P43220 whole entry, looked up): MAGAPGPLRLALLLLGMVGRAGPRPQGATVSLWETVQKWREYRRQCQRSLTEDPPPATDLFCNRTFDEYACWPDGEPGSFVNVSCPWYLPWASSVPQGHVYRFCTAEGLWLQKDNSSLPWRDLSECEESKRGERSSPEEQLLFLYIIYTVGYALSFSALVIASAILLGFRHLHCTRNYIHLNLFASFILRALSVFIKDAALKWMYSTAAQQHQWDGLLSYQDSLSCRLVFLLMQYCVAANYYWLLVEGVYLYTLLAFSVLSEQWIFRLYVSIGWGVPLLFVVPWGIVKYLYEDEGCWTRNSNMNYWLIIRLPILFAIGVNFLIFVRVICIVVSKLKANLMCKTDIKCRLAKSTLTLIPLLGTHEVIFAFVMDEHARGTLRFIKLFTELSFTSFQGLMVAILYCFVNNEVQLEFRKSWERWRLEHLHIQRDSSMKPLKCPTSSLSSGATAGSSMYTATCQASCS
How it was run: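 HEK293 cells stably co-expressing a cAMP-responsive luciferase reporter and a hypersensitive GLP-1R were plated 12 h at 37 °C and exposed to compounds for 4-6 hr at 37 °C, 5% CO2. Luminescence was read 12 min after adding detection reagent.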

[6] = qHTS of Nrf2 Activators: LOPAC Validation (AID 624149)
How it was run: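 Following overnight seeding in 5% FBS OPTI-MEM, AREc32_Fluc cells receive compounds for a 24 hr incubation at 37 deg C with 5% CO2. Steady-Glo is added, and after 30 min at RT luminescence is recorded.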

[7] = HTS Assay for Allosteric Antagonists of the Human D2 Dopamine Receptor: Hit Validation in HTRF (AID 624455);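 note: stable D1 dopamine receptor cell line scored for blocking the D1 response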
How it was run: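 Validation of hits used D1 receptor stably expressed in cells with HTRF detection of response inhibition; origin screen measured calcium flux following EC80 dopamine in a force-coupled, inducible Hek293 Trex D2 cell line.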

[8] = target: Voltage-gated inwardly rectifying potassium channel KCNH2 (Homo sapiens) (UniProt Q12809); assay: qHTS Assay for Small Molecule Inhibitors of the Human hERG Channel Activity (AID 588834);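 note: U2OS cells transduced with hERG by BacMam; top concentration of the series differs between compounds; lower thallium flux fluorescence means stronger hERG block; nearly all actives have a fitted effect of over 50% in size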
Sequence of Voltage-gated inwardly rectifying potassium channel KCNH2 (Homo sapiens) (Q12809 whole entry, looked up): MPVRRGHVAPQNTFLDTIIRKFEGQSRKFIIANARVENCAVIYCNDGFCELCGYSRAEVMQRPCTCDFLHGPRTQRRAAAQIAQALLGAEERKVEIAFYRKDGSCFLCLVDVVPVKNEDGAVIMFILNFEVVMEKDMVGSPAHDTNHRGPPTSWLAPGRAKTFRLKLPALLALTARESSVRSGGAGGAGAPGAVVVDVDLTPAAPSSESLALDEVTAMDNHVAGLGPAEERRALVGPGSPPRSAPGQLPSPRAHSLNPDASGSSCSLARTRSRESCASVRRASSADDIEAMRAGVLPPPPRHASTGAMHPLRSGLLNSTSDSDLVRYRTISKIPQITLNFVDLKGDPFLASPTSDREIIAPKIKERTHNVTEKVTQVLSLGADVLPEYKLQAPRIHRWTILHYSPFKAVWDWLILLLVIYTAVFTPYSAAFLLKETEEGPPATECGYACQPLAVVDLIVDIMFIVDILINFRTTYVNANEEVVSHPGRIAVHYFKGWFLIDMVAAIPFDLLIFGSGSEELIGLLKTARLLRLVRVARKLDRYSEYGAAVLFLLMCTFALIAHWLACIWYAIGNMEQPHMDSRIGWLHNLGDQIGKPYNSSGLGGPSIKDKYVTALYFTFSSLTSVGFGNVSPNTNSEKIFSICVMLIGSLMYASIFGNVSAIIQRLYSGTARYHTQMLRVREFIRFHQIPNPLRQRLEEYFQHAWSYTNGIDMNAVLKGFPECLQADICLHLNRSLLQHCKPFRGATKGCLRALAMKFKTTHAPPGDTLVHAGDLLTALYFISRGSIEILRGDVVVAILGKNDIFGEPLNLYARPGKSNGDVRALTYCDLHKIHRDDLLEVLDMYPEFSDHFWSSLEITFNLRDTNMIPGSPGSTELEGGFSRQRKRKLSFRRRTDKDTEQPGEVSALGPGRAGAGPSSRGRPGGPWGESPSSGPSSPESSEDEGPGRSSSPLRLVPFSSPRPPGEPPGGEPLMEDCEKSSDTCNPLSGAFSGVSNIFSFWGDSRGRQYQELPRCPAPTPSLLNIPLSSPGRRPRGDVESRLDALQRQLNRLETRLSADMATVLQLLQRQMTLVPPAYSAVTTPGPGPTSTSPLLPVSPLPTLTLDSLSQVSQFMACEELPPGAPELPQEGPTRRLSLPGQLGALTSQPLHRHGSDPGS
How it was run: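 Cells were infected with hERG-BacMam virus for 4 hrs at room temperature, grown overnight, then seeded at 2000/well. After dye loading and roughly 10 min compound treatment, thallium influx was triggered and fluorescence recorded.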

[9] = S16 Schwann cell viability assay (CellTiter-Glo assay) (AID 624031);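 note: cellular ATP luminescence as a viability measure; series mostly up to about 58 µM; nearly all actives have a fitted effect of over 70% in size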
How it was run: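 Native S16 rat Schwann cells in DMEM/10% FBS without phenol red were incubated overnight, then exposed to compounds for 24 h at 37 °C/5% CO2. Viability was read as ATP luminescence (CellTiter-Glo), normalized to no-cell wells and DMSO (0%).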

[10] = S16 Schwann cell PMP22 intronic element beta-lactamase assay (AID 624044; calls by dose curve; note: nearly all actives have a fitted effect of over 15% in size)
How it was run: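 Beta-lactamase reporter under a PMP22 intronic regulatory element in stable S16 rat Schwann cells; 24 h compound exposure. 460 nm blue signal normalized between DMSO (0%) and potassium clavulanate, with 535 nm FRET tracking viability; curves classed by r2 and response.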

Measured: Potency

COCCCOc1ccnc(CS(=O)c2nc3ccccc3[nH]2)c1C (configuration not stated)
inactive: [1]

COc1cccc(C(=O)CCN[C@@H](C)[C@H](O)c2ccccc2)c1
inactive: [2]

CC(C)N(CCC(C(N)=O)(c1ccccc1)c1ccccn1)C(C)C (configuration not stated)
inactive: [3] | [4] | [5] | [6] | [7]

CCC1(c2ccc(N)cc2)CCC(=O)NC1=O (configuration not stated)
inactive: [8] | [3] | [4] | [5] | [6] | [7]

C[C@]12CC[C@@H]3c4ccc(OC(=O)N(CCCl)CCCl)cc4CC[C@H]3[C@@H]1CC[C@@H]2O
inactive: [8] | [9] | [1] | [10]
